Laboratory results taken from PubChem BioAssay (NCATS).
“And” between values parts separate entries of the source, which are not always exact repeats. Equal values may be shown once. Records with an inconclusive call do not appear. A call without a number means that no potency is given here. The source made the active and inactive calls. Unless noted, the call rests on the fitted dose curve.

What was measured:
[1] = qHTS assay for small molecule agonists of retinoid X receptor alpha signaling (AID 588544); conditions: HEK293T RXRa-UAS-bla, beta-lactamase reporter, 18 h; 530 nm emission
[2] = biological target: Retinoic acid receptor RXR-alpha (Homo sapiens) (UniProt P19793); assay: as above; conditions: HEK293T RXRa-UAS-bla, beta-lactamase reporter, 18 h; series mostly up to 76.7 µM
Chain of Retinoic acid receptor RXR-alpha (Homo sapiens) (P19793 whole entry, looked up): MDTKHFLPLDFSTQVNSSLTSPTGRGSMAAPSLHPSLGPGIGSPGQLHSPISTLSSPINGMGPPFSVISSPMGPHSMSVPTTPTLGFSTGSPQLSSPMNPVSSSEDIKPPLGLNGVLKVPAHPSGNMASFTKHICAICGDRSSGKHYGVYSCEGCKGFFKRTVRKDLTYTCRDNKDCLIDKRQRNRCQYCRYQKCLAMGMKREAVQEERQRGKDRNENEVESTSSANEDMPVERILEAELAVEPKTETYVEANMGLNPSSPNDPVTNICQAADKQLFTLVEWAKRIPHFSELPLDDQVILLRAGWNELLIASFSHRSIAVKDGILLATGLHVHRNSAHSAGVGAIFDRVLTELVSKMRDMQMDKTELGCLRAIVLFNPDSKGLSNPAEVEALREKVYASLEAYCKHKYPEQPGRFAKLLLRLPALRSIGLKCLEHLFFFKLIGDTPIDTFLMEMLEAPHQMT

[3] = biological target: Thyroid hormone receptor beta (Homo sapiens) (UniProt P10828); assay: qHTS assay for small molecule agonists of thyroid hormone receptor beta signaling (AID 588545); conditions: TR-UAS-bla GripTite HEK 293, beta-lactamase ratio, agonist mode, 18 h, percent of T3 response, DMSO as zero; series mostly up to 76.7 µM
Chain of Thyroid hormone receptor beta (Homo sapiens) (P10828 whole entry, looked up): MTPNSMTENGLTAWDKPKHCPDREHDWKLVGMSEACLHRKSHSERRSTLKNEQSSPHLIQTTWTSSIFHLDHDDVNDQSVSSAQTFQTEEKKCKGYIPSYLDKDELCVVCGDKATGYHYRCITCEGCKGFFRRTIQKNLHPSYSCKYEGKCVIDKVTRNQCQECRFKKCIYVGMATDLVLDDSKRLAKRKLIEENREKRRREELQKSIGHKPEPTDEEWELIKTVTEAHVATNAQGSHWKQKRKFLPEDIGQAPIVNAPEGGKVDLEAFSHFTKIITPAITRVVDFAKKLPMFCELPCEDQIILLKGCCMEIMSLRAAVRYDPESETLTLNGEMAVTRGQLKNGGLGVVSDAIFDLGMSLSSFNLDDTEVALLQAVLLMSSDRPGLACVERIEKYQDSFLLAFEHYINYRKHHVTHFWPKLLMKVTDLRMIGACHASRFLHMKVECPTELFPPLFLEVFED
Outline: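 TR-UAS-bla-GripTite HEK 293 cells in medium with 2% charcoal/dextran FBS, 0.1 mM NEAA and 1 mM sodium pyruvate were treated with titrated compounds for 18 hrs at 37 C. Beta-lactamase reporter was read with CCF4 dye (ex 405, em 460/530 nm); EC50 from Hill fits.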

[4] = qHTS assay for small molecule antagonists of retinoid X receptor alpha signaling (AID 588546; active means well fitted inhibition curve with a large enough effect in the signal ratio, with a control signal flat, not every such curve was filed as active; the % refers to the signal ratio;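 further: cells stimulated with 9-cis-retinoic acid as agonist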); conditions: HEK293T RXRa-UAS-bla, beta-lactamase ratio, antagonist mode; measured here: W530 green channel, cytotoxicity proxy
Outline: (§1)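 Beta-lactamase reporter inhibition, read as CCF4 fluorescence ratio (ex 405, em 460/530 nm) after 2 h at RT. HEK293T UAS-bla cells, 2500/well, were stimulated with 9-cis-RA at 500 or 100 nM final alongside test compound for 18 h at 37 C.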

[5] = biological target: Retinoic acid receptor RXR-alpha (Homo sapiens) (UniProt P19793); assay: as above; conditions: HEK293T RXRa-UAS-bla, beta-lactamase ratio, antagonist mode
Outline: as §1

[6] = biological target: Thyroid hormone receptor beta (Homo sapiens) (UniProt P10828); assay: qHTS assay for small molecule antagonists of thyroid hormone receptor beta signaling (AID 588547; active means well fitted inhibition curve with a large enough effect in the signal ratio, with a control signal flat, not every such curve was filed as active; the % refers to the signal ratio;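 further: cells stimulated with 0.4 nM T3 agonist during compound exposure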); conditions: TR-UAS-bla HEK293, beta-lactamase ratio, antagonist mode, 18 h
Outline: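 TR-UAS-bla GripTite HEK293 cells in 2% charcoal/dextran FBS medium were preincubated 4 h at 37 C, given compound (0.59 nM to 92 uM) plus 0.4 nM T3 (final) for 18 h, then CCF4 for 2 h at RT; Hill fit gave IC50.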

[7] = qHTS assay for small molecule activators of the p53 signaling pathway (AID 651743; active means well fitted activation curve with a large enough effect in the signal ratio, not every such curve was filed as active; the % refers to the signal ratio); conditions: HCT-116 p53RE-bla, beta-lactamase FRET ratio, 16 h; stronger effect = higher value
Outline: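 Agonist-mode quantitative HTS in HCT-116 cells carrying a p53-response-element beta-lactamase reporter; 16 h compound treatment at 37 C, then FRET substrate loading for 2 h at room temperature and fluorescence read.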

[8] = biological target: Tumor necrosis factor (Homo sapiens) (UniProt P01375); assay: qHTS assay to identify small molecules that stimulate Tumor Necrosis Factor-alpha (TNF-alpha) secretion (AID 651757; active means well fitted curve in the direction sought with a large enough effect in the signal ratio; the % refers to the signal ratio); conditions: Human cells, HTRF 665/615 ratio; series mostly up to 92.2 µM
Chain of Tumor necrosis factor (Homo sapiens) (P01375 whole entry, looked up): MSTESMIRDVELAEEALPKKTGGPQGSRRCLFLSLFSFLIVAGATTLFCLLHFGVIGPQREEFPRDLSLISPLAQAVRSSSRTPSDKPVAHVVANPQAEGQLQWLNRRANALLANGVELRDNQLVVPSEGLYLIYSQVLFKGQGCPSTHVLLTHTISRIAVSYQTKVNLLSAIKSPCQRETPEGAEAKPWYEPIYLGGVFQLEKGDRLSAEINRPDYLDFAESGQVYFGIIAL
Outline: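 Human monocytic THP-1 cells are plated, treated with compound and held at 37 C for 17 hrs. Labeled anti-TNF-alpha antibody mixture is then added; after 3 hr at room temperature, TR-FRET signal reports secreted TNF-alpha.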

[9] = qHTS assay for environmental chemicals that activate the Aryl hydrocarbon Receptor (AhR) signaling pathway (AID 651777; active means well fitted curve in the direction sought with a large enough effect; an effect the other way counts as inactive or inconclusive; further: nearly all actives have a fitted effect of over 15% in size); conditions: 1A2-DRE human hepatoma cells, luciferase, 24 h; activation: stronger effect = higher value
Outline: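 Concentration–response screening used 1,200 1A2-DRE cells per well, 24 hr compound exposure (37 C, 5% CO2), and One-Glo luminescence as the AhR-driven CYP1A2 reporter signal.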

[10] = biological target: Peroxisome proliferator-activated receptor alpha (Homo sapiens) (UniProt Q07869); assay: qHTS assay for small molecule agonists of the peroxisome proliferator-activated receptor alpha (PPARalpha) signaling pathway (AID 651778; active means well fitted curve in the direction sought with a large enough effect; an effect the other way counts as inactive or inconclusive); conditions: PathHunter PPARalpha complementation, chemiluminescence, 6 h; stronger effect = higher value
Chain of Peroxisome proliferator-activated receptor alpha (Homo sapiens) (Q07869 whole entry, looked up): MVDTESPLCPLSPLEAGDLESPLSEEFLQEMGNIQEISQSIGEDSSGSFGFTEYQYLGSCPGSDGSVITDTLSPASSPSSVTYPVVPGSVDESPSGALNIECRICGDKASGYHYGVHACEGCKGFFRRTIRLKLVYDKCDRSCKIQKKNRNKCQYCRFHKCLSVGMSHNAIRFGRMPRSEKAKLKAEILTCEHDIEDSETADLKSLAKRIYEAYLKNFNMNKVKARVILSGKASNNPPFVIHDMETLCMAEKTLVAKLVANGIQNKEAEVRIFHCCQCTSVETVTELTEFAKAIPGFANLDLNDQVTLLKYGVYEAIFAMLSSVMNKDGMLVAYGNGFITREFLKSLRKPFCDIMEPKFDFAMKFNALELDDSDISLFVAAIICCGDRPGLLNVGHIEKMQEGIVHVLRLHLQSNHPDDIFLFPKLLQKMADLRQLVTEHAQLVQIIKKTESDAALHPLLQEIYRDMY
Outline: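 Cells plated at 2,000/well and held overnight at 37 C, 5% CO2, then compound added by pin tool for 6 hr; after PathHunter detection reagent and 60 min at room temperature, chemiluminescence from enzyme complementation was read.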

[11] = biological target: Nuclear receptor ROR-gamma (Homo sapiens) (UniProt P51449); assay: qHTS assay for small molecule antagonists of the retinoid-related orphan receptor gamma (ROR-gamma) signaling pathway (AID 651802; active means well fitted curve in the direction sought with a large enough effect; an effect the other way counts as inactive or inconclusive;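 further: CHO cells with doxycycline-induced ROR-gamma expression; nearly all actives have a fitted effect of over 60% in size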); conditions: ROR-gamma antagonist cell reporter assay; series mostly up to 92.2 µM
Chain of Nuclear receptor ROR-gamma (Homo sapiens) (P51449 whole entry, looked up): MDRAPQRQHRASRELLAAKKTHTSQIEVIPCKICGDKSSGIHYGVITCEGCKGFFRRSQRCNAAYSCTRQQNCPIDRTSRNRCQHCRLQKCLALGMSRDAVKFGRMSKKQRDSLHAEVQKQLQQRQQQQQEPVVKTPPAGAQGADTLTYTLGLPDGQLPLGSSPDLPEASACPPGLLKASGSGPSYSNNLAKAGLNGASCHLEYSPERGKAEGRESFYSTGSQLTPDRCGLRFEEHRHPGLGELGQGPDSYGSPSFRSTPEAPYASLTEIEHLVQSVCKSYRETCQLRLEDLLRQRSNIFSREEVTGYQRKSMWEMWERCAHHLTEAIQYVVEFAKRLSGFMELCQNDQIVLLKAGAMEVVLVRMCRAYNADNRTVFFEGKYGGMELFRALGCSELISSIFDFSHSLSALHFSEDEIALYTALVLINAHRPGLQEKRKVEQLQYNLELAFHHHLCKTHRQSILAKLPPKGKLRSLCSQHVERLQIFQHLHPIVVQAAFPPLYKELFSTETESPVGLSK
Outline: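 Steps: cells dispensed; compound or DMSO transferred by pin tool; doxycycline added to induce the ROR response element-driven luciferase; plates held 16hr at 37C; ONE-Glo added and luminescence measured.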

[12] = qHTS assay for small molecule agonists of the antioxidant response element (ARE) signaling pathway measured by Nrf2-dependant transcriptional activity (AID 720636; active means well fitted curve in the direction sought with a large enough effect in the repeat runs; an effect the other way counts as inactive or inconclusive;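 further: HepG2 cells with an ARE-driven luciferase reporter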); conditions: ARE-luc HepG2, Nrf2 luciferase reporter, 16 h; series mostly up to 92.4 µM
Outline: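 Attachment 6 hr at 37 C, then compound versus DMSO vehicle for 16 hr in ARE-luc HepG2 cells (1% dialyzed FBS); luminescence recorded 30 min after ONE-Glo addition at room temperature.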

[13] = qHTS assay for small molecule antagonists of the retinoid-related orphan receptor gamma (ROR-gamma) signaling pathway - cell viability counter screen (AID 720652; active means well fitted curve in the direction sought with a large enough effect in the repeat runs; an effect the other way counts as inactive or inconclusive;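 further: CHO reporter cells with doxycycline-induced ROR-gamma expression; compound exposure lasted 16 hr before ATP read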); conditions: RORgamma reporter cell line viability counter screen; series mostly up to 92.2 µM
Outline: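 Steps: seed CHO cells bearing TET-inducible ROR and ROR response element-luciferase; rest 5 hr at 37 C; add compound, then doxycycline; incubate 16 hr; add CellTiter-Glo and read luminescence as ATP-based viability.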

[14] = qHTS assay for small molecule agonists of the antioxidant response element (ARE) signaling pathway measured by Nrf2-dependant transcriptional activity - cell viability counter screen (AID 720653; active means well fitted curve in the direction sought with a large enough effect in the repeat runs; an effect the other way counts as inactive or inconclusive); conditions: ARE-bla HepG2 viability, CellTiter-Glo ATP luminescence, 16 h; stronger effect = lower value
Outline: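 ARE-bla HepG2 cells (2,000/well) rested 5 hrs at 37C/5% CO2, then exposed to compounds in DMSO for 16 hrs. Viability was read in the same wells as intracellular ATP by luminescence, 30 min at room temperature after reagent addition.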

[15] = qHTS assay for small molecule agonists of the antioxidant response element (ARE) signaling pathway (AID 651741; active means well fitted activation curve with a large enough effect in the signal ratio; the % refers to the signal ratio); conditions: HepG2 ARE-bla reporter, beta-lactamase FRET ratio, 16 h; series mostly up to 96 µM
Outline: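 Reporter: beta-lactamase under ARE, stably in HepG2. Exposure: 16 h, 37 C, compounds delivered in DMSO by pin tool after 5 h cell preincubation. Readout: FRET substrate fluorescence after 2 h at RT.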

[16] = qHTS assay for small molecule disruptors of the mitochondrial membrane potential - 1 hr assay (AID 651754); conditions: series mostly up to 92.2 µM; further: nearly all actives have a fitted effect of over 35% in size
Outline: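 Loss of mitochondrial potential shifts the cationic dye from red mitochondrial aggregates to green cytoplasmic monomers. Cells (HepG2) are treated with compound for 1 hr before a 30 min dye incubation at 37C.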

[17] = qHTS assay for small molecule disruptors of the mitochondrial membrane potential - 5 hr assay (AID 651755); conditions: JC-1-type ratio dye; series mostly up to 92.2 µM; further: nearly all actives have a fitted effect of over 40% in size
Outline: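 Seed HepG2 overnight, add compound, incubate 5 hr at 37C and 5% CO2, stain 30 min with Mito-MPS, then measure monomer (490/535 nm) and aggregate (540/590 nm) fluorescence.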

[18] = qHTS assay for small molecule activators of the nuclear factor-kappa B (NF-kB) signaling pathway (AID 651749; active means well fitted activation curve with a large enough effect in the signal ratio; the % refers to the signal ratio); conditions: NF-kB-bla ME-180 cells, beta-lactamase FRET ratio, 16 h; stronger effect = higher value
Outline: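 Human ME-180 cervical cells with an NF-kB-bla construct; compounds added via 23 nL pin transfer, DMSO as vehicle; incubation 16 hr. Reporter activity measured by FRET disruption.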

[19] = biological target: Voltage-gated inwardly rectifying potassium channel KCNH2 (Homo sapiens) (UniProt Q12809); assay: qHTS Assay for Small Molecule Inhibitors of the Human hERG Channel Activity (AID 588834; active means well fitted curve in the direction sought with a large enough effect; an effect the other way counts as inactive or inconclusive;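 further: top concentration of the series differs between compounds; lower thallium flux fluorescence means stronger hERG block; nearly all actives have a fitted effect of over 50% in size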); conditions: U2OS BacMam hERG, FluxOR thallium flux fluorescence; series mostly up to 92.2 µM
Chain of Voltage-gated inwardly rectifying potassium channel KCNH2 (Homo sapiens) (Q12809 whole entry, looked up): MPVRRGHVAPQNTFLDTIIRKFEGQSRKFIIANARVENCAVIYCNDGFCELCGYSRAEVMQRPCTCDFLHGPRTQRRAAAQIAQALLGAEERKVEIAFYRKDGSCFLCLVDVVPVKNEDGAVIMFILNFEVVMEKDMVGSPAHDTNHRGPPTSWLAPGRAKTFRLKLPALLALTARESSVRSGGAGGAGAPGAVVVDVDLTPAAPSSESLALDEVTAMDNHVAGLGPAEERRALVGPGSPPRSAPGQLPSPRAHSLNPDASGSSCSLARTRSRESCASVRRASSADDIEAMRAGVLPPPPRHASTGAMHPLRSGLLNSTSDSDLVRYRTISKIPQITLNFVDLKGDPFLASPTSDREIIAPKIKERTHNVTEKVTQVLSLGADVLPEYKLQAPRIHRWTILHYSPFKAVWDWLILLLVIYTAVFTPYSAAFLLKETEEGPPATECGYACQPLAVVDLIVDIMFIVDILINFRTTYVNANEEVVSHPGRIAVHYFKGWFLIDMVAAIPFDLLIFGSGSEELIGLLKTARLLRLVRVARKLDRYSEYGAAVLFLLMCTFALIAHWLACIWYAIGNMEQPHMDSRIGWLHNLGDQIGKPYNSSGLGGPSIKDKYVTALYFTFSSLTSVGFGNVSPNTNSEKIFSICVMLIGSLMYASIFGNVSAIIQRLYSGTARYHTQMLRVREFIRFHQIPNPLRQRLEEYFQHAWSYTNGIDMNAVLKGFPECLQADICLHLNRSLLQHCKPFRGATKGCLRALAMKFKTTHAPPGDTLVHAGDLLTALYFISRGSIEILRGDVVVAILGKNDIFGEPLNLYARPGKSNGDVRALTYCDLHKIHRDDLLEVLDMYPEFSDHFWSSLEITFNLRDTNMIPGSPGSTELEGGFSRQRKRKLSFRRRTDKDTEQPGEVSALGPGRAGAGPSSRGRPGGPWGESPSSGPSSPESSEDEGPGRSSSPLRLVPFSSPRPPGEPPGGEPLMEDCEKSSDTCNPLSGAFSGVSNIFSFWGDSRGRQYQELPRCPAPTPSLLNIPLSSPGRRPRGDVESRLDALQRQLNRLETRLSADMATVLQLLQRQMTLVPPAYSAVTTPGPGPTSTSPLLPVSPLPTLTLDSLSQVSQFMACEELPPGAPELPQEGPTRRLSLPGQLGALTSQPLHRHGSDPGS
Outline: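 Step 1: BacMam hERG transduction of U2OS, 4 hrs RT. Step 2: overnight 37 °C, plate 2000 cells/well, 4 hr. Step 3: FluxOR load, compound 10 min, stimulate, read fluorescence.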

[20] = qHTS assay to identify small molecules that stimulate interleukin-8 (IL-8) secretion (AID 651758; active means well fitted activation curve with a large enough effect in the signal ratio; the % refers to the signal ratio); conditions: HTRF ratio (665/615); series mostly up to 92.2 µM
Outline: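 Quantitative HTS in THP-1 monocytic cells at 2000 cells per well, with 16 hrs compound incubation at 37 C. IL-8 in the medium was then quantified by HTRF immunoassay, read after 1-3 hrs at room temperature.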

SMILES	max response [1]	outcome [2]	outcome [3]	max response [4]	max response [5]	activity change % (negative = inhibition) [6]	activation [7]	Potency [8]	activation [9]	max response [10]	Potency [11]	outcome [12]	Potency [13]	max response [14]	Potency [15]	Potency [16]	Potency [17]	activation [18]	Potency [19]	Potency [20]
O=Cc1ccc(C(=O)O)cc1	15.4%	inactive	inactive	-11.2%	34.5% (inactive)	7.45% (inactive)	-2.17% (inactive)	inactive	-0.237% (inactive)	-5.11% (inactive)	inactive	inactive	inactive	-13.7% (inactive)	–	–	–	–	–	–
CC(=O)c1cccc([N+](=O)[O-])c1	-6.78%	inactive	inactive	3.27%	7.36% (inactive)	10.7% (inactive)	-3.72% (inactive)	inactive	1.48% (inactive)	–	–	inactive	inactive	17.8% (inactive)	inactive	inactive	inactive	–	–	–
CCCCN(CCO)CCCC	-2.59%	inactive	inactive	-12.3%	4.73% (inactive)	22.2% (inactive)	–	inactive	-0.692% (inactive)	-1.07% (inactive)	inactive	inactive	inactive	–	inactive	inactive	–	–	–	–
CCCCC(C=O)CC (centres undefined)	4.08%	inactive	inactive	2.69%	7.22% (inactive)	14.6% (inactive)	–	inactive	0.316% (inactive)	-5.44% (inactive)	inactive	inactive	inactive	–	inactive	inactive	inactive	-0.855% (inactive)	–	–
FC(F)(F)c1ccccc1Cl	-12.9%	inactive	inactive	-4.91%	-5% (inactive)	–	1.57% (inactive)	inactive	-0.14% (inactive)	-1.82% (inactive)	–	inactive	inactive	-5.26% (inactive)	inactive	inactive	inactive	-0.494% (inactive)	inactive	–
NC(=O)CCCCC(N)=O	-19.9%	inactive	inactive	-2.99%	6.15% (inactive)	2% (inactive)	-2.38% (inactive)	inactive	–	-1.94% (inactive)	–	inactive	inactive	–	–	inactive	inactive	1.81% (inactive)	–	inactive
CC(C)=CCC/C(C)=C/C=O	15.9% and -0.251%	inactive	inactive	6.99% and -4.75%	4.52% (inactive) and -4.94% (inactive)	-16.2% (inactive)	-0.8% (inactive) and -0.838% (inactive)	inactive	1.06% (inactive) and -1.3% (inactive)	-4.87% (inactive) and -0.301% (inactive)	inactive	inactive	inactive	-2.99% (inactive) and -11.3% (inactive)	inactive	inactive	inactive	–	–	inactive
CC(C)CO	-16%	inactive	inactive	-8.16%	-7% (inactive)	-17.4% (inactive)	–	inactive	–	–	inactive	inactive	inactive	-4.27% (inactive)	–	inactive	inactive	-1.15% (inactive)	–	–
CCN(CC)c1cccc(O)c1	-9.19%	inactive	inactive	6.69%	9.83% (inactive)	4.53% (inactive)	-0.279% (inactive)	–	4.44% (inactive)	-5.23% (inactive)	inactive	inactive	inactive	5.34% (inactive)	–	inactive	inactive	0.251% (inactive)	–	–
CC(=C/C=C/C(C)=C/C=C/C=C(C)/C=C/C=C(C)/C=C/C(=O)O)/C=C/C(=O)O	-15.4%	inactive	inactive	-2.63%	-3.15% (inactive)	-8.7% (inactive)	-0.825% (inactive)	inactive	2.66% (inactive)	–	inactive	inactive	inactive	-9.67% (inactive)	–	–	–	-0.299% (inactive)	–	–
O=C(O)/C=C/C(=O)O	-9.62%	inactive	inactive	-3.98%	8.67% (inactive)	3% (inactive)	-2.03% (inactive)	inactive	–	-1.33% (inactive)	inactive	inactive	–	17.2% (inactive)	–	inactive	inactive	-1.19% (inactive)	–	inactive
C=CCOC(=O)COCCC(C)C	-2.63%	inactive	inactive	-11.5%	9.99% (inactive)	–	–	inactive	-0.312% (inactive)	-5.81% (inactive)	–	inactive	inactive	5.49% (inactive)	inactive	inactive	inactive	-0.303% (inactive)	inactive	–
Cc1ccc(C#N)cc1	3.27%	inactive	inactive	-3.82%	0.597% (inactive)	4.16% (inactive)	–	inactive	2.83% (inactive)	–	inactive	inactive	inactive	4.38% (inactive)	–	–	inactive	0.0681% (inactive)	–	–
NC(=O)/N=N/C(N)=O	-17.5%	inactive	inactive	-9.97%	-2.12% (inactive)	–	-0.505% (inactive)	inactive	-0.307% (inactive)	–	–	inactive	–	19.2% (inactive)	–	inactive	inactive	2.36% (inactive)	inactive	inactive
